Test results reported in ChEMBL document CHEMBL1961873, “Compounds: GSK PKIS; Assays: Nanosyn kinase panel” (2012).

Tests used:
[1] = target: Protein kinase C gamma type (Homo sapiens) (UniProt P05129); conditions: at 1 µM;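 further: each value is an averaged percent inhibition of the enzyme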
[2] = target: T1, Protein kinase C iota type (Homo sapiens) (UniProt P41743); conditions: at 0.1 µM
T1 sequence (whole entry): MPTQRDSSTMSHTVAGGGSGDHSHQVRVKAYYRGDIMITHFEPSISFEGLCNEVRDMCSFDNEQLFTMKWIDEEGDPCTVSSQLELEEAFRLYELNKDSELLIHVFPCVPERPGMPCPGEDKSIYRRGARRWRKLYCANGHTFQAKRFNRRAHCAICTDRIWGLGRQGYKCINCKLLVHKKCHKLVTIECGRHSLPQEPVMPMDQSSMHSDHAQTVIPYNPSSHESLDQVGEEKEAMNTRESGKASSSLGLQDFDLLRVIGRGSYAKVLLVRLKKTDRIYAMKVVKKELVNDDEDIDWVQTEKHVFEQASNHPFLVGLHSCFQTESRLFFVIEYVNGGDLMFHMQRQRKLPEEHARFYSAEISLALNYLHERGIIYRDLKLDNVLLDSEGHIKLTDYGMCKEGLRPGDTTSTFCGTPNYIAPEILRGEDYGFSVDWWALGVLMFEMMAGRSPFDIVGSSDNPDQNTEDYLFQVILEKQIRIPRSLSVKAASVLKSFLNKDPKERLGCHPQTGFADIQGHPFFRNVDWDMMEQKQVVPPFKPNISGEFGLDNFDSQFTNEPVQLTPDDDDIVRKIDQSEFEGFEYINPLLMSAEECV

[3] = target: T1, Protein kinase C iota type (Homo sapiens); conditions: at 1 µM
[4] = target: Protein kinase C theta type (Homo sapiens) (UniProt Q04759); conditions: at 0.1 µM
[5] = target: Protein kinase C theta type (Homo sapiens) (UniProt Q04759); conditions: at 1 µM
[6] = target: Protein kinase C beta type (Homo sapiens) (UniProt P05771); conditions: at 0.1 µM
[7] = target: Protein kinase C beta type (Homo sapiens) (UniProt P05771); conditions: at 1 µM
[8] = target: T2, Serine/threonine-protein kinase D1 (Homo sapiens) (UniProt Q15139); conditions: at 0.1 µM
T2 sequence (whole entry): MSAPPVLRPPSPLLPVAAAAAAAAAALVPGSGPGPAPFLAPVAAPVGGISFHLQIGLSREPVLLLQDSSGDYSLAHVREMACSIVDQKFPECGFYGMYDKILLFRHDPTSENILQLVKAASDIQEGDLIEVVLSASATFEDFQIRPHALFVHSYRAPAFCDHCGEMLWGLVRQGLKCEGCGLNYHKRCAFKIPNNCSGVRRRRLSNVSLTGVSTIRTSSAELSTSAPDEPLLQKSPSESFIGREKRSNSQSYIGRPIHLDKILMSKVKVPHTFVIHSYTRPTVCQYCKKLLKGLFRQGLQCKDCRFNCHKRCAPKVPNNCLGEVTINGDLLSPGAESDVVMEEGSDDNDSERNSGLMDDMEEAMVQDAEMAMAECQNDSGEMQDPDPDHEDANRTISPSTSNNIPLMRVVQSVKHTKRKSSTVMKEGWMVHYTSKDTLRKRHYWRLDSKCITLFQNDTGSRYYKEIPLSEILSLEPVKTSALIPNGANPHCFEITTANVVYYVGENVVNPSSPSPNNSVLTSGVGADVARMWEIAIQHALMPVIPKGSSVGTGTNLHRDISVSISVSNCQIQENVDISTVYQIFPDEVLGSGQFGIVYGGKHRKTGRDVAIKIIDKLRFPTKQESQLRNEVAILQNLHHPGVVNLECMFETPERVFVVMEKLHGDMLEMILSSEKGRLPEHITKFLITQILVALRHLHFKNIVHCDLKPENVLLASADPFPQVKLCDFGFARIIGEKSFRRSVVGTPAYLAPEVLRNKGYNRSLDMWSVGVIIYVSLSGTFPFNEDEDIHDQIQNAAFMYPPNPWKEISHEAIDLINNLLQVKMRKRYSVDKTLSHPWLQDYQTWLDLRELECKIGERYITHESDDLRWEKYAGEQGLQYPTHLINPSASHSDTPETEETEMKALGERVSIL

[9] = target: T2, Serine/threonine-protein kinase D1 (Homo sapiens); conditions: at 1 µM
[10] = target: T3, Serine/threonine-protein kinase D2 (Homo sapiens) (UniProt Q9BZL6); conditions: at 0.1 µM;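 further: reported percent inhibition values are means, part of the GSK PKIS kinase panel screen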
T3 sequence (whole entry): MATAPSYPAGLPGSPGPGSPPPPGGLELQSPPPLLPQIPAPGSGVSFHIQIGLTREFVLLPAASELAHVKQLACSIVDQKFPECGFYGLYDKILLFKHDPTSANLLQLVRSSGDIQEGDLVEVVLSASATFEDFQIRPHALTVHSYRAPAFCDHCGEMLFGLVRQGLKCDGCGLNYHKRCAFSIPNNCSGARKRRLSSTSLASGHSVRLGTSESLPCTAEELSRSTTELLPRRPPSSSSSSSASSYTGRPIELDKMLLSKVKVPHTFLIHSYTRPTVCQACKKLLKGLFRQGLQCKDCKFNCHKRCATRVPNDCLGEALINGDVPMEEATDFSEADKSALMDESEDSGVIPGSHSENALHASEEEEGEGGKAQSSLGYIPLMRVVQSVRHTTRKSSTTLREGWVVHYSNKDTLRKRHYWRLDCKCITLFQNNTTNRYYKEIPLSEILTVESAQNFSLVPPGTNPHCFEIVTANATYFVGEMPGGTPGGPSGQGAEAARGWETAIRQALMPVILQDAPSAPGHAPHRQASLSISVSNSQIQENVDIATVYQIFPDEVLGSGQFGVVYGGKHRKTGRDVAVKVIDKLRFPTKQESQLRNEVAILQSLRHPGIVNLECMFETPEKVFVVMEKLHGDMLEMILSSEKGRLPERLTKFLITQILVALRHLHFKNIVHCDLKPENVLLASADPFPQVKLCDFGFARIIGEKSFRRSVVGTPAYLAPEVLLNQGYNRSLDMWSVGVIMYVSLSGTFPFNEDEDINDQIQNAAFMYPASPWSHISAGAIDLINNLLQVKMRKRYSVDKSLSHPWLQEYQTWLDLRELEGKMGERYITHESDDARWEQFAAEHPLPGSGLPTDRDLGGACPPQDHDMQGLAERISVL

Chain of Protein kinase C theta type (Homo sapiens) (Q04759 whole entry, looked up): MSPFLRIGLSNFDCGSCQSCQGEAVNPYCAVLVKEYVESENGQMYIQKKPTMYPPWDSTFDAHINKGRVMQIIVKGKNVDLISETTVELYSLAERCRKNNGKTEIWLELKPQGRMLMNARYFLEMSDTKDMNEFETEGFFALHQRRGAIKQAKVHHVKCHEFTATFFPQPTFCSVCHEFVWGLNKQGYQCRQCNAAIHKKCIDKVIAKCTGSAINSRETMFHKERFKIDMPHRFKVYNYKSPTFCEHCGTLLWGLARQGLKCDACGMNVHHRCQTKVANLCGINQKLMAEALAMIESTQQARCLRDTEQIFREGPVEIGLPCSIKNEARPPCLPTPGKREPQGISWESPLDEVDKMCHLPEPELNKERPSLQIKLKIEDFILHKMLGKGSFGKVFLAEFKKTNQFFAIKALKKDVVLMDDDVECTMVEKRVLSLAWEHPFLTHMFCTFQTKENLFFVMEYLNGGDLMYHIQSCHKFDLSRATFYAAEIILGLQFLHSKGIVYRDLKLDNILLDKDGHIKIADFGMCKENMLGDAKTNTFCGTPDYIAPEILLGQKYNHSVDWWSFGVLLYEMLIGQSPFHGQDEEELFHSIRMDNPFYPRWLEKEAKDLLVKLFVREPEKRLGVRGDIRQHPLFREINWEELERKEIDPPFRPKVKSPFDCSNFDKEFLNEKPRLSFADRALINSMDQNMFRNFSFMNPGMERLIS
Chain of Protein kinase C beta type (Homo sapiens) (P05771 2-671 limits assumed): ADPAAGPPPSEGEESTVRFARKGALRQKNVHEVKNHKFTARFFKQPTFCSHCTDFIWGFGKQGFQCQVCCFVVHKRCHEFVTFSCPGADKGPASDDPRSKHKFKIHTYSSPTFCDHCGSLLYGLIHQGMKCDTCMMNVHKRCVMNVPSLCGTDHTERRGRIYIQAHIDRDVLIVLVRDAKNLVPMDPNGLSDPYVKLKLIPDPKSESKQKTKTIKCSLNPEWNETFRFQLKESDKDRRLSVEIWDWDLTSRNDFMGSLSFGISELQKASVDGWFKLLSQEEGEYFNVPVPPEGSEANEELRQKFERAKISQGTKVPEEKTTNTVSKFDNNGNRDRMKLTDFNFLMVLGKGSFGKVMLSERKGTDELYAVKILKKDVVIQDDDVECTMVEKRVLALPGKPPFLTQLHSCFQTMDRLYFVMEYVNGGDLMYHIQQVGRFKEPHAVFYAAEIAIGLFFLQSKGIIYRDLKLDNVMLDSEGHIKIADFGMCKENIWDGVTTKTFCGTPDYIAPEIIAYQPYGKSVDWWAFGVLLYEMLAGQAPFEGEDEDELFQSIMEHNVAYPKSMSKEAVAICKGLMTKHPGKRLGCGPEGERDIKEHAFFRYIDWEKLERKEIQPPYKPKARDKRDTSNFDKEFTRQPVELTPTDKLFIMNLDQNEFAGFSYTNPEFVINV

Row | Compound | inhibition [1] [%] | inhibition [2] [%] | inhibition [3] [%] | inhibition [4] [%] | inhibition [5] [%] | inhibition [6] [%] | inhibition [7] [%] | inhibition [8] [%] | inhibition [9] [%] | inhibition [10] [%]
1 | COc1ccc(-c2nn3ncccc3c2-c2ccnc(Nc3ccc(F)c(F)c3)n2)cc1 | 6.44 | 1.96 | 0.63 | 2.86 | 7.77 | 1.81 | 3.24 | 4.47 | 5.19 | 3.52
2 | CCS(=O)(=O)c1ccc(OC)c(Nc2ncc(-c3cccc(F)c3)o2)c1 | 5.39 | 2.05 | 3.04 | 2.72 | 4.21 | 1.9 | 4.01 | 4.25 | 5.42 | 3.92
3 | COc1cc(N2CCN(C(C)C)CC2)ccc1Nc1nc(Nc2cccc(F)c2C(=O)O)c2cc[nH]c2n1 | 5.49 | 0.72 | 0.65 | 2.48 | 3.08 | 1.66 | 2.08 | 3.89 | 6.58 | 3.65
4 | c1cnn2ncc(-c3ccnc(NCCCN4CCOCC4)n3)c2c1 | 4.8 | 0.92 | 4.4 | 2.07 | 2.41 | 1.96 | 3.47 | 2.81 | 5.95 | 3.62
5 | O=C(Nc1n[nH]c2nnc(-c3cccnc3)cc12)C1CC1 | 2.11 | -0.5 | -0.56 | -0.08 | 0.79 | 0.49 | 3.21 | -0.5 | 0.81 | -1.06
6 | CC1=C(C(=O)Nc2ccc3[nH]ncc3c2)C(c2ccc(F)cc2)N=C(c2ccc(C(F)(F)F)nc2)N1 (stereo not given) | 3.28 | 1 | 1.59 | 1.3 | 1.01 | 4.27 | 0.68 | 2.04 | 3.26 | 2.6
7 | Cc1cc(O)cc(C)c1/C=C/c1cncc(C(N)=O)c1 | 2.79 | 0.54 | 1.6 | 1.21 | 0.54 | 1.28 | 1.05 | 2.25 | 3.69 | 2.04
8 | CNC(=O)c1cncc(/C=C/c2ccccc2C)c1 | 4.82 | 0.25 | 1.08 | 2.42 | 5.04 | 0.51 | 3.14 | 3.24 | 5.01 | 3.71
9 | CS(=O)(=O)CCNCc1ccoc1-c1ccc2ncnc(Nc3ccc(OCc4ccccc4)cc3)c2c1 | 0.87 | 0.27 | -1.03 | -0.2 | 0.08 | -0.23 | 0.72 | 1.6 | 2.33 | 1.46
10 | Cn1c(-c2nonc2N)nc2cnccc21 | 2.78 | 1.03 | 3.76 | 1.13 | 3.08 | 1.16 | 5.62 | 3.06 | 14.8 | 2.42
11 | CCCNc1cccc(-n2ncc3c(N/N=C/c4ccncc4)ncnc32)c1 | 5.49 | 3.86 | 12.5 | 1.36 | 2.98 | 3.39 | 3.89 | 2.19 | 1.22 | -2.37
12 | Fc1cccc(COc2ccc(Nc3ncncc3C#Cc3ccccc3)cc2Cl)c1 | 4.55 | 1.11 | 0.75 | 3.42 | 4.89 | 0.66 | 1.48 | 4.73 | 7.41 | 5.16
13 | COc1ccc(Nc2ncc(-c3ccccc3)o2)cc1OC | 1.49 | -0.08 | 0.61 | -0.85 | -0.93 | -0.24 | 1.4 | 0.41 | 2.5 | 0.6
14 | FC(F)(F)CNc1nccc(-c2cnn3ncccc23)n1 | -1.39 | 1.84 | 1.19 | 1.1 | 1.36 | 0.94 | 1.72 | 3.65 | 5.03 | 3.32
15 | Cc1cc(O)cc(C)c1/C=C/c1cncc(C(=O)OC(C)(C)C)c1 | 2.62 | 2.97 | 0.22 | 1.48 | 1.91 | 1.37 | 1.05 | 2.14 | 2.96 | 1.79
